In all, about 8,300 sequences were measured (“log2 fold change of degron read counts, EGFP-low vs EGFP+ sorted cells (limma voom), compound-induced degradation”: median about -1.1, highest 2% from about 3.2 on). The sample as a whole holds a higher share of the highest values than the screen did.
Biological target: T1, CRBN, Q96SW2
T1 chain: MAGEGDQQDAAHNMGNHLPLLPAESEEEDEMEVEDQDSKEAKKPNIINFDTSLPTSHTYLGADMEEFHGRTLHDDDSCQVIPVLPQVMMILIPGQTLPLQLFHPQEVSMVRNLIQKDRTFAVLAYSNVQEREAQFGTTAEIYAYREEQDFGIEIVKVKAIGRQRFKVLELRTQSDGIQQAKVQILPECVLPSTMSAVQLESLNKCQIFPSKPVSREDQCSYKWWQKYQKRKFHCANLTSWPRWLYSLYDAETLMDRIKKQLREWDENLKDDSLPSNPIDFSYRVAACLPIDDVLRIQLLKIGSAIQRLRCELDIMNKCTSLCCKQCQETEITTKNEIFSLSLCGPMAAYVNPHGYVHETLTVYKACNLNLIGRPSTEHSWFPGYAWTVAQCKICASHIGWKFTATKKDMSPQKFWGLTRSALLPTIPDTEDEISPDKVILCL
Assay: log2 fold change of degron read counts, EGFP-low vs EGFP+ sorted cells (limma voom), compound-induced degradation; higher = more compound-induced degradation of the degron-EGFP fusion; degrons are variants of IKZF1/3 zinc finger 2; compound dose not given here
Settings: Jurkat, 18 h

[1] = compound: compound 19 (5-tert-butyl-thalidomide)
[2] = compound: compound 22 (5-morpholino-thalidomide)
[3] = compound: compound 33 (diphenyl IMiD analogue)
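Note: pooled lentiviral library of zinc finger degron-EGFP fusions in mCherry-positive Jurkat cells, FACS-sorted after compound exposure, with degron abundance counted by next-generation sequencing.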

B1: 46F_47I_49N_50Q_52G_53A_54M_55F_67L_, Q9UKT9 (peptide)
chain: FICNQCGAMFTQKGNLLRHIKL
For B1, the “log2 fold change of degron read counts” value [1] was -2.72, the “log2 fold change of degron read counts” value [2] was -2.75 and the “log2 fold change of degron read counts” value [3] was -0.507. For the same sequence, the “log2 fold change of degron read counts” value (compound: thalidomide) was -1.6.

B2: 46F_47S_49P_50I_52G_53H_54C_55F_67L_, Q9UKT9 (peptide)
chain: FSCPICGHCFTQKGNLLRHIKL
With B2 the “log2 fold change of degron read counts” value [1] was -2.27, the “log2 fold change of degron read counts” value [2] was -2.66 and the “log2 fold change of degron read counts” value [3] was -1.41. For the same sequence, the “log2 fold change of degron read counts” value (compound: thalidomide) was -1.81.

B3: 46F_47L_49N_50I_52G_53A_54H_55F_67L_, Q9UKT9 (peptide)
chain: FLCNICGAHFTQKGNLLRHIKL
In the case of B3, the “log2 fold change of degron read counts” value [1] is reported as -1.65, the “log2 fold change of degron read counts” value [2] is reported as -2 and the “log2 fold change of degron read counts” value [3] is reported as -0.489. For the same sequence, the “log2 fold change of degron read counts” value (compound: thalidomide) was -0.376.

B4: 46F_47F_49S_50V_52G_53H_54T_55F_67L_, Q9UKT9 (peptide)
chain: FFCSVCGHTFTQKGNLLRHIKL
For B4, the “log2 fold change of degron read counts” value [1] was -1.42, the “log2 fold change of degron read counts” value [2] was -2.35 and the “log2 fold change of degron read counts” value [3] was -2.3. The “log2 fold change of degron read counts” value (compound: thalidomide) was -2.45.

B5: 46F_47N_49N_50Q_52G_53A_54K_55F_67L_, Q9UKT9 (peptide)
chain: FNCNQCGAKFTQKGNLLRHIKL
In the case of B5, the “log2 fold change of degron read counts” value [1] is reported as -2.03, the “log2 fold change of degron read counts” value [2] is reported as -2.67 and the “log2 fold change of degron read counts” value [3] is reported as -2.17. For the same sequence, the “log2 fold change of degron read counts” value (compound: thalidomide) was -1.99.

B6: 46F_47Q_49N_50Q_52G_53H_54Y_55F_67L_, Q9UKT9 (peptide)
chain: FQCNQCGHYFTQKGNLLRHIKL
For B6, the “log2 fold change of degron read counts” value [1] was -3.07, the “log2 fold change of degron read counts” value [2] was -2.91 and the “log2 fold change of degron read counts” value [3] was -2.9. For the same sequence, the “log2 fold change of degron read counts” value (compound: thalidomide) was -2.48.

B7: 46F_47Y_49N_50Q_52G_53A_54T_55F_67L_, Q9UKT9 (peptide)
chain: FYCNQCGATFTQKGNLLRHIKL
For B7, the “log2 fold change of degron read counts” value [1] was -1.8, the “log2 fold change of degron read counts” value [2] was -0.678 and the “log2 fold change of degron read counts” value [3] was -1.33. The “log2 fold change of degron read counts” value (compound: thalidomide) was -2.43.

B8: 46F_47H_49D_50Q_52G_53A_54W_55F_67L_, Q9UKT9 (peptide)
chain: FHCDQCGAWFTQKGNLLRHIKL
In the case of B8, the “log2 fold change of degron read counts” value [1] is reported as -2.39, the “log2 fold change of degron read counts” value [2] is reported as -3.42 and the “log2 fold change of degron read counts” value [3] is reported as -2.72. The “log2 fold change of degron read counts” value (compound: thalidomide) was -2.68.

B9: 46F_47Y_49E_50I_52G_53R_54D_55F_67L_, Q9UKT9 (peptide)
chain: FYCEICGRDFTQKGNLLRHIKL
For B9, the “log2 fold change of degron read counts” value [1] was -2.29, the “log2 fold change of degron read counts” value [2] was -2.76 and the “log2 fold change of degron read counts” value [3] was -1.95. The “log2 fold change of degron read counts” value (compound: thalidomide) was -2.67.

B10: 46F_47Q_49D_50Q_52G_53A_54Q_55F_67L_, Q9UKT9 (peptide)
chain: FQCDQCGAQFTQKGNLLRHIKL
In the case of B10, the “log2 fold change of degron read counts” value [1] is reported as -2.81, the “log2 fold change of degron read counts” value [2] is reported as -1.76 and the “log2 fold change of degron read counts” value [3] is reported as -1.35. For the same sequence, the “log2 fold change of degron read counts” value (compound: thalidomide) was 0.414.

B11: 46F_47F_49E_50I_52G_53H_54M_55F_67L_, Q9UKT9 (peptide)
chain: FFCEICGHMFTQKGNLLRHIKL
For B11, the “log2 fold change of degron read counts” value [1] was -1.68, the “log2 fold change of degron read counts” value [2] was -2.18 and the “log2 fold change of degron read counts” value [3] was -1.72. The “log2 fold change of degron read counts” value (compound: thalidomide) was -2.01.

B12: 46F_47E_49N_50Q_52G_53A_54Y_55F_67L_, Q9UKT9 (peptide)
chain: FECNQCGAYFTQKGNLLRHIKL
With B12 the “log2 fold change of degron read counts” value [1] was -2.64, the “log2 fold change of degron read counts” value [2] was -2.84 and the “log2 fold change of degron read counts” value [3] was -1.48. The “log2 fold change of degron read counts” value (compound: thalidomide) was -1.4.

B13: 46F_47M_49E_50I_52G_53H_54V_55F_67L_, Q9UKT9 (peptide)
chain: FMCEICGHVFTQKGNLLRHIKL
With B13 the “log2 fold change of degron read counts” value [1] was -2.94, the “log2 fold change of degron read counts” value [2] was -3.04 and the “log2 fold change of degron read counts” value [3] was -2.18. The “log2 fold change of degron read counts” value (compound: thalidomide) was -2.54.

B14: 46F_47K_49N_50I_52G_53A_54W_55F_67L_, Q9UKT9 (peptide)
chain: FKCNICGAWFTQKGNLLRHIKL
With B14 the “log2 fold change of degron read counts” value [1] was -1.98, the “log2 fold change of degron read counts” value [2] was -2.92 and the “log2 fold change of degron read counts” value [3] was -2.11. For the same sequence, the “log2 fold change of degron read counts” value (compound: thalidomide) was -1.78.

B15: 46F_47C_49P_50I_52G_53A_54D_55F_67L_, Q9UKT9 (peptide)
chain: FCCPICGADFTQKGNLLRHIKL
With B15 the “log2 fold change of degron read counts” value [1] was 1.61, the “log2 fold change of degron read counts” value [2] was 1.1 and the “log2 fold change of degron read counts” value [3] was 1.77. For the same sequence, the “log2 fold change of degron read counts” value (compound: thalidomide) was 1.6.

B16: 46F_47L_49P_50I_52G_53A_54P_55F_67L_, Q9UKT9 (peptide)
chain: FLCPICGAPFTQKGNLLRHIKL
For B16, the “log2 fold change of degron read counts” value [1] was 2.02, the “log2 fold change of degron read counts” value [2] was 2.98 and the “log2 fold change of degron read counts” value [3] was 2.65. For the same sequence, the “log2 fold change of degron read counts” value (compound: thalidomide) was 3.18.

B17: 46F_47Y_49P_50I_52G_53A_54K_55F_67L_, Q9UKT9 (peptide)
chain: FYCPICGAKFTQKGNLLRHIKL
For B17, the “log2 fold change of degron read counts” value [1] was 2.61, the “log2 fold change of degron read counts” value [2] was 3.07 and the “log2 fold change of degron read counts” value [3] was 1.08. The “log2 fold change of degron read counts” value (compound: thalidomide) was 0.503.

B18: 46F_47Y_49P_50I_52G_53A_54D_55F_67L_, Q9UKT9 (peptide)
chain: FYCPICGADFTQKGNLLRHIKL
B18 was tested, and the “log2 fold change of degron read counts” value [1] was 1.73, the “log2 fold change of degron read counts” value [2] was 1.44 and the “log2 fold change of degron read counts” value [3] was 1.25. The “log2 fold change of degron read counts” value (compound: thalidomide) was -0.522.

B19: 46F_47Y_49P_50I_52G_53A_54P_55F_67L_, Q9UKT9 (peptide)
chain: FYCPICGAPFTQKGNLLRHIKL
For B19, the “log2 fold change of degron read counts” value [1] was 3.63, the “log2 fold change of degron read counts” value [2] was 3.27 and the “log2 fold change of degron read counts” value [3] was 2.84. For the same sequence, the “log2 fold change of degron read counts” value (compound: thalidomide) was 2.2.

B20: 46F_47V_49P_50I_52G_53A_54P_55F_67L_, Q9UKT9 (peptide)
chain: FVCPICGAPFTQKGNLLRHIKL
B20 was tested, and the “log2 fold change of degron read counts” value [1] was 2.4, the “log2 fold change of degron read counts” value [2] was 3.68 and the “log2 fold change of degron read counts” value [3] was 2.3. For the same sequence, the “log2 fold change of degron read counts” value (compound: thalidomide) was 3.49.

B21: 46F_47C_49N_50I_52G_53A_54P_55F_67L_, Q9UKT9 (peptide)
chain: FCCNICGAPFTQKGNLLRHIKL
For B21, the “log2 fold change of degron read counts” value [1] was 3.01, the “log2 fold change of degron read counts” value [2] was 2.73 and the “log2 fold change of degron read counts” value [3] was 1.32. The “log2 fold change of degron read counts” value (compound: thalidomide) was 1.86.

B22: 46F_47D_49P_50I_52G_53A_54P_55F_67L_, Q9UKT9 (peptide)
chain: FDCPICGAPFTQKGNLLRHIKL
B22 was tested, and the “log2 fold change of degron read counts” value [1] was 2.88, the “log2 fold change of degron read counts” value [2] was 1.73 and the “log2 fold change of degron read counts” value [3] was 1.54. The “log2 fold change of degron read counts” value (compound: thalidomide) was 2.15.

B23: 46F_47C_49P_50I_52G_53A_54P_55F_67L_, Q9UKT9 (peptide)
chain: FCCPICGAPFTQKGNLLRHIKL
With B23 the “log2 fold change of degron read counts” value [1] was 3.65, the “log2 fold change of degron read counts” value [2] was 3.16 and the “log2 fold change of degron read counts” value [3] was 2.16. For the same sequence, the “log2 fold change of degron read counts” value (compound: thalidomide) was 2.67.

B24: 46F_47C_49D_50I_52G_53A_54M_55F_67L_, Q9UKT9 (peptide)
chain: FCCDICGAMFTQKGNLLRHIKL
B24 was tested, and the “log2 fold change of degron read counts” value [1] was 0.674, the “log2 fold change of degron read counts” value [2] was 0.00358 and the “log2 fold change of degron read counts” value [3] was 0.721. For the same sequence, the “log2 fold change of degron read counts” value (compound: thalidomide) was -0.808.

B25: 46F_47W_49N_50V_52G_53A_54C_55F_67L_, Q9UKT9 (peptide)
chain: FWCNVCGACFTQKGNLLRHIKL
In the case of B25, the “log2 fold change of degron read counts” value [1] is reported as 1.84, the “log2 fold change of degron read counts” value [2] is reported as 2.89 and the “log2 fold change of degron read counts” value [3] is reported as 1.57. For the same sequence, the “log2 fold change of degron read counts” value (compound: thalidomide) was -0.431.

B26: 46F_47Y_49N_50Q_52G_53H_54A_55F_67L_, Q9UKT9 (peptide)
chain: FYCNQCGHAFTQKGNLLRHIKL
B26 was tested, and the “log2 fold change of degron read counts” value [1] was -2.34, the “log2 fold change of degron read counts” value [2] was -2.37 and the “log2 fold change of degron read counts” value [3] was -2.98. The “log2 fold change of degron read counts” value (compound: thalidomide) was -2.66.

B27: 46F_47L_49D_50I_52G_53A_54S_55F_67L_, Q9UKT9 (peptide)
chain: FLCDICGASFTQKGNLLRHIKL
In the case of B27, the “log2 fold change of degron read counts” value [1] is reported as 0.329, the “log2 fold change of degron read counts” value [2] is reported as -1.41 and the “log2 fold change of degron read counts” value [3] is reported as 0.103. The “log2 fold change of degron read counts” value (compound: thalidomide) was -0.525.

B28: 46F_47N_49D_50I_52G_53A_54E_55F_67L_, Q9UKT9 (peptide)
chain: FNCDICGAEFTQKGNLLRHIKL
In the case of B28, the “log2 fold change of degron read counts” value [1] is reported as 0.228, the “log2 fold change of degron read counts” value [2] is reported as -1.87 and the “log2 fold change of degron read counts” value [3] is reported as -2.21. For the same sequence, the “log2 fold change of degron read counts” value (compound: thalidomide) was -2.45.
